Where a name gives a salt, the structure may show the parent alone.
Test system: HL-1
Assay: relative cell viability (CellTiter-Glo) vs DMSO control (% of DMSO control); higher = more viable cells
Method in brief: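 Cell viability, normalised to vehicle-treated control cells, was read by CellTiter-Glo luminescence. For this, HL-1 mouse atrial cardiomyocytes were plated at 1000 cells per well in 384-well plates alongside compounds at 40, 200, 1000 or 5000 nM in 0.01% DMSO. After a day, plates either spent 48 h in a hypoxic workstation at 1% O2 and then 24 h reoxygenating in a normal incubator, or remained in normoxia for the same period.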

[1] = oxygen condition: hypoxia 48 h (1% O2) + reoxygenation 24 h, 40 nM
[2] = oxygen condition: hypoxia 48 h (1% O2) + reoxygenation 24 h, 200 nM
[3] = oxygen condition: hypoxia 48 h (1% O2) + reoxygenation 24 h, 1000 nM
[4] = oxygen condition: hypoxia 48 h (1% O2) + reoxygenation 24 h, 5000 nM
[5] = oxygen condition: normoxia 72 h, 40 nM
[6] = oxygen condition: normoxia 72 h, 200 nM
[7] = oxygen condition: normoxia 72 h, 1000 nM
[8] = oxygen condition: normoxia 72 h, 5000 nM

SMILES | relative cell viability [1] | relative cell viability [2] | relative cell viability [3] | relative cell viability [4] | relative cell viability [5] | relative cell viability [6] | relative cell viability [7] | relative cell viability [8]
CCCCOc1ccc(CC(=O)NO)cc1 [Bufexamac] | 109 | 100 | 111 | 117 | 105 | 107 | 107 | 110
CC(C)NCC(O)COc1ccc(CCOCC2CC2)cc1 (centres undefined) [Betaxolol hydrochloride] | 107 | 104 | 106 | 79.8 | 105 | 106 | 86.5 | 69.3
Cc1ncc(CO)c(CO)c1O [Pyridoxine hydrochloride] | 102 | 101 | 103 | 109 | 99.7 | 100 | 103 | 114
CO[C@H]1C(=O)[C@]2(C)[C@@H](OC)C[C@H]3OC[C@@]3(OC(C)=O)[C@H]2[C@H](OC(=O)c2ccccc2)[C@]2(O)C[C@H](OC(=O)[C@H](O)[C@@H](NC(=O)OC(C)(C)C)c3ccccc3)C(C)=C1C2(C)C [Cabazitaxel] | 32.1 | 34.3 | 39.6 | 36.6 | 24.7 | 27.2 | 26.8 | 29.7
Nc1cccc2c1C(=O)N(C1CCC(=O)NC1=O)C2=O (centres undefined) [Pomalidomide] | 100 | 97.5 | 103 | 112 | 96.9 | 104 | 103 | 113
CCCc1nn(C)c2c(=O)[nH]c(-c3cc(S(=O)(=O)N4CCN(C)CC4)ccc3OCC)nc12 [Sildenafil citrate] | 99.7 | 102 | 105 | 104 | 107 | 103 | 101 | 109
CCN(CC)CCNC(C(=O)OCCC(C)C)c1ccccc1 (centres undefined) [Camylofin Chlorhydrate] | 108 | 103 | 106 | 109 | 101 | 100 | 103 | 110
N[C@@H](Cc1cc(I)c(Oc2cc(I)c(O)c(I)c2)c(I)c1)C(=O)O [L-Thyroxine] | 98.5 | 101 | 99.6 | 110 | 108 | 101 | 99.3 | 109
CN(C)[C@@H](CCOc1cccc2ccccc12)c1ccccc1 [Dapoxetine hydrochloride] | 96.3 | 102 | 99.8 | 89.2 | 101 | 103 | 104 | 76.3
Oc1cc(O)c(Cl)cn1 [Gimeracil] | 99.3 | 101 | 100 | 104 | 97.8 | 101 | 101 | 105
CCN1CC(CCN2CCOCC2)C(c2ccccc2)(c2ccccc2)C1=O (centres undefined) [Doxapram HCl] | 102 | 104 | 100 | 107 | 116 | 103 | 106 | 112
CC/C(=C(/CC)c1ccc(O)cc1)c1ccc(O)cc1 [Diethylstilbestrol] | 105 | 106 | 107 | 109 | 108 | 96.7 | 108 | 112
CCCNC(C)C(=O)Nc1ccccc1C (centres undefined) [Prilocaine] | 96.7 | 101 | 105 | 104 | 92.2 | 92.1 | 92.3 | 97.4
Nc1nc(=O)c2c([nH]1)NCC(CNc1ccc(C(=O)N[C@@H](CCC(=O)O)C(=O)O)cc1)N2C=O (some centres undefined) [Leucovorin Calcium] | 106 | 111 | 110 | 104 | 98 | 101 | 102 | 95.3
CC(C)c1nc(CN(C)C(=O)N[C@@H](CCN2CCOCC2)C(=O)N[C@H](CC[C@H](Cc2ccccc2)NC(=O)OCc2cncs2)Cc2ccccc2)cs1 [Cobicistat] | 109 | 109 | 108 | 120 | 111 | 107 | 108 | 113
O=C(O)c1cn(C2CC2)c2cc(N3CCNCC3)c(F)cc2c1=O [Ciprofloxacin] | 107 | 100 | 99.7 | 121 | 97.4 | 99.2 | 107 | 121
Nc1ncn([C@H]2C[C@H](O)[C@@H](CO)O2)c(=O)n1 [Decitabine] | 103 | 104 | 94.1 | 65.4 | 101 | 104 | 91.2 | 58.2
O=C(CCCCCCC(=O)Nc1ccccc1)NO [Vorinostat] | 101 | 105 | 85 | 27.2 | 103 | 101 | 90.1 | 14.6
CC(=O)Oc1cc2c(s1)CCN(C(C(=O)C1CC1)c1ccccc1F)C2 (centres undefined) [Prasugrel] | 115 | 104 | 106 | 110 | 106 | 105 | 122 | 120
C#Cc1cccc(Nc2ncnc3cc(OCCOC)c(OCCOC)cc23)c1 [Erlotinib HCl] | 114 | 107 | 105 | 124 | 112 | 123 | 112 | 113
CC(C)CC(N)=O [Isovaleramide] | 96.1 | 91.3 | 96.4 | 112 | 96.3 | 90.2 | 87.8 | 104
CN(C)CCc1c[nH]c2ccc(C[C@H]3COC(=O)N3)cc12 [Zolmitriptan] | 105 | 104 | 104 | 110 | 108 | 104 | 102 | 102

SMILES | relative cell viability [1] | relative cell viability [2] | relative cell viability [3] | relative cell viability [4] | relative cell viability [5] | relative cell viability [6] | relative cell viability [7] | relative cell viability [8]
CS(=O)(=O)CCNCc1ccc(-c2ccc3ncnc(Nc4ccc(OCc5cccc(F)c5)c(Cl)c4)c3c2)o1 [Lapatinib Ditosylate] | 107 | 116 | 116 | 84.4 | 107 | 115 | 122 | 61.7
CCC[C@H](N[C@@H](C)C(=O)N1[C@H](C(=O)O)C[C@@H]2CCCC[C@@H]21)C(=O)OCC [Perindopril Erbumine] | 110 | 81 | 107 | 115 | 109 | 111 | 111 | 114
C=CCNC(N)=S [Allylthiourea] | 118 | 102 | 115 | 122 | 106 | 100 | 109 | 124
C#C[C@]1(O)CC[C@H]2[C@@H]3CCC4=CC(=O)CC[C@@H]4[C@H]3CC[C@@]21CC [Levonorgestrel] | 110 | 115 | 104 | 112 | 107 | 104 | 111 | 111
C=C1CC[C@H](O)C/C1=C/C=C1\CCC[C@]2(C)[C@@H]([C@H](C)CCCC(C)C)CC[C@@H]12 [Vitamin D3] | 104 | 89.6 | 54.7 | 109 | 94.8 | 70.8 | 66.2 | 116
C#CCN[C@@H]1CCc2ccccc21 [Rasagiline mesylate] | 94.8 | 96.7 | 98.2 | 102 | 93.3 | 92.9 | 99.4 | 108
CCC(NC(C)C)C(O)c1ccc(O)c(O)c1 (centres undefined) [Isoetharine Mesylate] | 98.5 | 96.3 | 95.5 | 106 | 95.4 | 107 | 78.7 | 111
CS(=O)(=O)c1ccc([C@@H](O)[C@@H](CO)NC(=O)C(Cl)Cl)cc1 [Thiamphenicol] | 104 | 104 | 109 | 104 | 101 | 96.9 | 95.9 | 86.5
NS(=O)(=O)c1cc2c(cc1C(F)(F)F)NC(Cc1ccccc1)NS2(=O)=O (centres undefined) [Bendroflumethiazide] | 93.6 | 98.4 | 101 | 106 | 104 | 100 | 105 | 110
Cc1ccc(S(=O)(=O)NC(=O)NN2CCCCCC2)cc1 [Tolazamide] | 101 | 103 | 98.3 | 110 | 102 | 99.1 | 106 | 117
COc1ccc([C@@H]2Sc3ccccc3N(CCN(C)C)C(=O)[C@@H]2OC(C)=O)cc1 [Diltiazem HCl] | 104 | 105 | 106 | 114 | 105 | 108 | 109 | 113
CCCC(CCC)C(=O)O [Valproic acid sodium salt] | 106 | 117 | 113 | 111 | 104 | 111 | 123 | 111
COC(=O)CCc1ccc(OCC(O)CNC(C)C)cc1 (centres undefined) [Esmolol HCl] | 103 | 104 | 105 | 80.4 | 104 | 104 | 108 | 112
CCC(=O)O[C@@H](O[P@](=O)(CCCCc1ccccc1)CC(=O)N1C[C@H](C2CCCCC2)C[C@H]1C(=O)O)C(C)C [Fosinopril sodium] | 106 | 99.9 | 101 | 108 | 101 | 103 | 106 | 111
O=C(O)Cc1cc(I)c(Oc2ccc(O)c(I)c2)c(I)c1 [Tiratricol] | 96.6 | 99.5 | 104 | 119 | 103 | 103 | 101 | 126
CCCCNC(=O)NS(=O)(=O)c1ccc(C)cc1 [Tolbutamide] | 99 | 99.7 | 101 | 113 | 103 | 102 | 102 | 110
COCCCOc1cc(C[C@@H](C[C@H](N)[C@@H](O)C[C@H](C(=O)NCC(C)(C)C(N)=O)C(C)C)C(C)C)ccc1OC [Aliskiren hemifumarate] | 94.1 | 97.2 | 92.3 | 107 | 95.9 | 102 | 101 | 107
Cc1ccc(N(CC2=NCCN2)c2cccc(O)c2)cc1 [Phentolamine mesilate] | 96.2 | 94.7 | 107 | 106 | 102 | 104 | 108 | 115
COc1cccc2c1C(=O)c1c(O)c3c(c(O)c1C2=O)C[C@@](O)(C(=O)CO)C[C@@H]3O[C@H]1C[C@H](N)[C@H](O)[C@H](C)O1 [Doxorubicin] | 63.3 | 44 | 57.3 | 16.7 | 63 | 55.4 | 52.4 | 13.7
CC(=O)Oc1ccc(C(c2ccc(OC(C)=O)cc2)c2ccccn2)cc1 [Bisacodyl] | 103 | 100 | 109 | 111 | 101 | 115 | 101 | 101
CCCCNc1cc(C(=O)O)cc(S(N)(=O)=O)c1Oc1ccccc1 [Bumetanide] | 102 | 108 | 110 | 113 | 105 | 96.8 | 112 | 118
